Experimental data as given in PubChem BioAssay (NCATS).
Inconclusive results are not listed. Activity calls are given as the source filed them. The call rests on the fitted dose curve; in most records, active means well fitted cell-killing curve with a large enough effect; inconclusive means small, poorly fitted or top-dose-only effect; inactive means flat fitted curve, though single readings scatter.

assay: MultiTox-Fluor Cytotoxicity Assay - LYMP1-001 - Live Cells (AID 947); conditions: LYMP1-001 lymphoblastoid cells, live-cell protease fluorescence viability; series mostly up to 92.2 µM

Q: Which outcome does the source give for `OCCOc1ccccc1` here?
A: The outcome was “inactive”.

Q: With `Oc1ccc(Cl)cc1Cc1ccccc1` as the molecule, how does the outcome read?
A: Its outcome is “inactive”.

Q: Which outcome does the source give for `CCOP(=S)(OCC)Oc1cc(C)nc(C(C)C)n1` here?
A: Its outcome is “inactive”.

Q: With `c1ccc2c(c1)Nc1ccccc1S2` as the molecule, how does the outcome read?
A: The outcome was “inactive”.

Q: With `Oc1ccccc1-c1ccccc1` as the molecule, how does the outcome read?
A: Its outcome is “inactive”.

Q: For `N[C@@H](Cc1ccc(N(CCCl)CCCl)cc1)C(=O)O`, which outcome is on record?
A: Its outcome is “inactive”.

Q: With `CNCC(O)c1ccc(O)cc1` (configuration not stated) as the molecule, how does the outcome read?
A: Its outcome is “inactive”.
